Common to all, as to test: DAPPL (digital affinity profiling via proximity ligation, sequencing); 10 mM Tris-HCl pH 7.5, 50 mM NaCl, 1 mM DTT, 4% glycerol, room temperature, 30 min; GST-TFs on glutathione beads, 16-mer random dsDNA library, 0.1% formaldehyde crosslink after washing; high values mean tight binding
Conditions in all cases: protein: recombinant; tags: N-terminal GST; dsDNA, one strand shown

The target in assay [1] is CRX (Homo sapiens, UniProt O43186 1-299). Put shortly: (§1)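 Human transcription factors carrying a GST fusion were produced in yeast, bound to glutathione beads, tagged with DNA barcodes and pooled together with a tag-only sample. Each pool was held with 200 nmole of a random double-stranded 16-mer DNA library in Tris/NaCl/DTT/glycerol buffer for 30 min at room temperature, then washed, crosslinked in 0.1% formaldehyde, proximity-ligated with BsaI/T4 ligase (1 h, 37 °C), PCR-amplified and sequenced on an Illumina NextSeq500. Binding signal is the read frequency of each hexamer for a given factor divided by its frequency in the tag-only sample.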

The target in assay [2] is T1, ERF (Homo sapiens, UniProt P50548 1-548).
T1 sequence: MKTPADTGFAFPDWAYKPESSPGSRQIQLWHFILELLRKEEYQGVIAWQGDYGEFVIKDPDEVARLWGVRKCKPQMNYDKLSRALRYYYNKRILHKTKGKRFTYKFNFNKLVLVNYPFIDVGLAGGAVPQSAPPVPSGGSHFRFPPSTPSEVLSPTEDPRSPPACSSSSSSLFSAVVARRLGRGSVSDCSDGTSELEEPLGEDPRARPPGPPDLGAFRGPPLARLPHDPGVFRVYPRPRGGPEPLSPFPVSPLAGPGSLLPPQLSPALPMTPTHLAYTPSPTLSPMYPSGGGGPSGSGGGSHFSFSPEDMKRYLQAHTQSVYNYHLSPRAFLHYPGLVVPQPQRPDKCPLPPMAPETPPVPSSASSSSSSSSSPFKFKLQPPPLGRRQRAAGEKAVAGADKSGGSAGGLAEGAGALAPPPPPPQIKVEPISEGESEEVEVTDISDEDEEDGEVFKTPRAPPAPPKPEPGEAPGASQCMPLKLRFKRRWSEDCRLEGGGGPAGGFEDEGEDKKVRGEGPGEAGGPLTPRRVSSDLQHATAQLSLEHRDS
In short, it runs like this: as §1

Assay [3] deals with T2, ETV3L (Homo sapiens, UniProt Q6ZN32 1-361).
T2 sequence: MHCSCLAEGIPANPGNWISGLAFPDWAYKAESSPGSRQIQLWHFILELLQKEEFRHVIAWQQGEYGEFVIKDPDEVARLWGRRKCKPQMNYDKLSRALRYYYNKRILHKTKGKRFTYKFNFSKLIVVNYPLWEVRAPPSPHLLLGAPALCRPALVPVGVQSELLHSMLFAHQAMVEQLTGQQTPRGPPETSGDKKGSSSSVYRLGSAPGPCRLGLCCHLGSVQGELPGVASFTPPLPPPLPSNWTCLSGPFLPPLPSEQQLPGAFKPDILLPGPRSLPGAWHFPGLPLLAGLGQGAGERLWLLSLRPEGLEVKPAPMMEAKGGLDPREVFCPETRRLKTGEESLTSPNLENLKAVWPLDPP
Put shortly:
as §1

Assay [4] addresses T3, ETS2 (Homo sapiens, UniProt P15036 1-469).
T3 sequence: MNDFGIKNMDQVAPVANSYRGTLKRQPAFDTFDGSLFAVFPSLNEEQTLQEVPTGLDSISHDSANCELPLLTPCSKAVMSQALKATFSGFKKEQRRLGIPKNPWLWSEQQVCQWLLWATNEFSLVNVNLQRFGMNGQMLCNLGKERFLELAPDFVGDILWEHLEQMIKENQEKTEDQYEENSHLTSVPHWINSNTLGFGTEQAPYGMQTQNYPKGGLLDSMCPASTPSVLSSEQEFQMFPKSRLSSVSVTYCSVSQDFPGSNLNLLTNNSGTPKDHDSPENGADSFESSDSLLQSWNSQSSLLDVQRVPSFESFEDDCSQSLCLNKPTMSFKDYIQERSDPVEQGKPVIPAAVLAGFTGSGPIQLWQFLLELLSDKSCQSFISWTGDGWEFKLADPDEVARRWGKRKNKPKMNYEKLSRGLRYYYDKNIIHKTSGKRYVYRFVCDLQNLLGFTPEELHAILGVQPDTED
Put shortly:
as §1

For assay [5], the target named is T4, SPDEF (Homo sapiens, UniProt O95238 1-335).
T4 sequence: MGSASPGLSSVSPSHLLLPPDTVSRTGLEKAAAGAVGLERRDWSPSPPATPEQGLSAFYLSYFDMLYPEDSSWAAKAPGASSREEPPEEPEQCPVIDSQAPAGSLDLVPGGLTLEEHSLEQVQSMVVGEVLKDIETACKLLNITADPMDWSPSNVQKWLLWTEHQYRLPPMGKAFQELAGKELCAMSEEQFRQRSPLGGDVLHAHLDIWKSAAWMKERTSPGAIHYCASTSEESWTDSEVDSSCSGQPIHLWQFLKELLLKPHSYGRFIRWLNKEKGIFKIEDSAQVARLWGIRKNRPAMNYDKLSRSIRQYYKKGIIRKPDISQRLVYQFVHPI
Put shortly: as §1

Assay [6] has as its target T5, ETV7 (Homo sapiens, UniProt Q9Y603 1-341).
T5 sequence: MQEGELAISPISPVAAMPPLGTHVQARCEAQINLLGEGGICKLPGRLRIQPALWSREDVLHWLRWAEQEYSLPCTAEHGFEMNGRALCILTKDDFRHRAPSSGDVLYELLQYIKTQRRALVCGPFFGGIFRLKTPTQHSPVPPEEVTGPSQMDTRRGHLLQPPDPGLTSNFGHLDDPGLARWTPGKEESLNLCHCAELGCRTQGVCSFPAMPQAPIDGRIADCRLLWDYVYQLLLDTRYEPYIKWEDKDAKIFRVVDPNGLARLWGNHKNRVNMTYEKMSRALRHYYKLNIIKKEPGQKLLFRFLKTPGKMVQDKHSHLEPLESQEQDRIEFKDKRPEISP
In short, it runs like this: as §1

In assay [7] the target is T6, ELF5 (Homo sapiens, UniProt Q9UKW6-2 1-255).
T6 sequence: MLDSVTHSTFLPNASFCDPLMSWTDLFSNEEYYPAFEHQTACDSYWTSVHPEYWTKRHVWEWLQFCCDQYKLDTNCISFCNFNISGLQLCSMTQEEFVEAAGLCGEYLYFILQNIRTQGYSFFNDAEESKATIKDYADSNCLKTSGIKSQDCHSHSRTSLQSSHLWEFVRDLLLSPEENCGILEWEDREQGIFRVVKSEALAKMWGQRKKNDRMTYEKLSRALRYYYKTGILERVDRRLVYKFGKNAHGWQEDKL
Put shortly:
as §1

Assay [8] deals with T7, ETV3 (Homo sapiens, UniProt P41162-2 1-143).
T7 sequence: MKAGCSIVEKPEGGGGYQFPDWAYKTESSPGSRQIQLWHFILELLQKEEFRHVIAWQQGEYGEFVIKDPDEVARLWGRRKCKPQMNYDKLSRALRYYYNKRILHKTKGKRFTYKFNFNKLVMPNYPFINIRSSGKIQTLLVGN
In short, it runs like this: as §1

Assay [9] addresses ETV6 (Homo sapiens, UniProt P41212 1-452). Put shortly: as §1

CRX, sequence (O43186 whole entry, the tested form may be a part): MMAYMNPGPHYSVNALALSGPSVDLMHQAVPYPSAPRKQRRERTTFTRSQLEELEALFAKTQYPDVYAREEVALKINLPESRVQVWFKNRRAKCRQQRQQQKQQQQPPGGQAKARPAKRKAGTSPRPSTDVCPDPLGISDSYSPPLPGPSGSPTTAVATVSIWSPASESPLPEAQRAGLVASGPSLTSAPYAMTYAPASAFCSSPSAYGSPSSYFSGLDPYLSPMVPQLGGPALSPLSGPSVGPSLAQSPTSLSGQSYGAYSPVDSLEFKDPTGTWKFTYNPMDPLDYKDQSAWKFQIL
ETV6, sequence (P41212 whole entry): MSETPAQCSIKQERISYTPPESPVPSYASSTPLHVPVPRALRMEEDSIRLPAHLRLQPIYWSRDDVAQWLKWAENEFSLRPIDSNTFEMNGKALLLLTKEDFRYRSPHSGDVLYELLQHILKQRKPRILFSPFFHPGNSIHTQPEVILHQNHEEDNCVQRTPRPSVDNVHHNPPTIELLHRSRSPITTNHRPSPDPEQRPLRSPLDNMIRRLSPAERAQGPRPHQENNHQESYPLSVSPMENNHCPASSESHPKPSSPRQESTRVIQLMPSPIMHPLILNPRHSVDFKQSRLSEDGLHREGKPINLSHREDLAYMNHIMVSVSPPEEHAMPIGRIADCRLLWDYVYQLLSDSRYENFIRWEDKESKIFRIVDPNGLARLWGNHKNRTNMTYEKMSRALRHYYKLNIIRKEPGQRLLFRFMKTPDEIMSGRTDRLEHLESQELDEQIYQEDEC

On to AGAATA, for which the binding signal in [1] is 1.42 fold enrichment (6-mer frequency, TF over GST control); in assay [2], 1.03 fold enrichment (6-mer frequency, TF over GST control); in assay [3], 1.04 fold enrichment (6-mer frequency, TF over GST control); in assay [4] it was 1 fold enrichment (6-mer frequency, TF over GST control); in assay [5] it was 1.04 fold enrichment (6-mer frequency, TF over GST control); in [6], 1.08 fold enrichment (6-mer frequency, TF over GST control). Further, the binding signal in assay [7] was 1.04 fold enrichment (6-mer frequency, TF over GST control); in [8], 1.04 fold enrichment (6-mer frequency, TF over GST control); in [9] it was 1.07 fold enrichment (6-mer frequency, TF over GST control).

The values above are taken from article PMC7862700, “An all-to-all approach to the identification of sequence-specific readers for epigenetic DNA modifications on cytosine”.
